The structures appear in SMILES notation. Values joined by “and” are separate entries in the source; they are usually repeats but may differ in a detail not shown here. Equal values may be shown once. Compounds without any hit were thinned out: in the full panel of roughly 83,000, 20% have a hit.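 Plates (96-well) were seeded with cells, treated with compound at one concentration, and incubated for 48 hours before percent growth was determined.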 Unmarked numbers belong to inactive results. Active and inactive are the calls of the source. How the source made its calls: active means growth percent below 10; inactive means the rest.

The assay concerns MDA-MB-468 breast. As to the kind of experiment: NCI-60 one-dose screen, 48 h (100 = growth as untreated, 0 = no growth, -100 = all killed). The conditions noted are these: 10 µM unless noted.
For `COc1ccc(-c2cnc(NC(=O)CCCCCCNC(=O)C(O)(O)C(F)(F)F)s2)cc1`, the growth is -33.6% (active).
For `O=CN/N=C/c1ccc(Cl)c([N+](=O)[O-])c1`, the growth was -11.6% (active).
With `NC(N)=Nc1ccc(Oc2cccc(NC(N)=Nc3ccc(Cl)c(C(F)(F)F)c3)c2)cn1`, the growth is 6.72% (active).
Then `CC(C)(C)n1cc(-c2ccnc(NCCNS(=O)(=O)c3ccc(Cl)cc3)c2)c(-c2cccc(O)c2)n1`, with 32.6%.
In the case of `C#CCOc1ccc(C2=NN(C)C3N=C(Cl)c4ncn(C)c4N23)cc1OCC#C` (stereo not given) it was 86.3%.
In the case of `COc1ccc(-c2csc(N(C(=O)N3CCN(c4cc5c(cc4F)c(=O)c(C(=O)O)cn5C4CC4)CC3)c3ccccc3)n2)cc1` it was 7.88% (active); in that of `COc1ccc(-c2nc(SC(C)C)nc(NNC(N)=O)c2C#N)cc1`, 80.5%; in that of `COc1ccc(/C=N/NC(=O)c2ccc(S(C)(=O)=O)cc2)cc1OC`, 100%.
`Cc1cc2c(cc1C)[n+](Cc1ccc3ccccc3n1)cn2Cc1ccc2ccccc2n1`: the growth was -35.5% (active).
With `COc1cc(NC(=O)c2cncnc2Nc2ccc3c(ccn3Cc3ccccn3)c2)cc(OC)c1`, the growth was 15.6%.
Turning to `Fc1cc(C2=NNC(c3ccc[nH]3)C2)ccc1-n1ccc(C(F)(F)F)n1` (stereo not given), the growth was 89.7%.
`COc1ccc2c(CCCc3ccc(Cl)cc3Cl)c3[n+](cc2c1OC)CCc1cc2c(cc1-3)OCO2`: the growth is -49% (active).
Then `Nc1ccc(Br)cc1C(F)(F)F`, with 110%; and `O=C(Nc1ccc(Cl)c([N+](=O)[O-])c1)Nc1nc2ccccc2s1`, with 40.6%.
Turning to `O=C(/C=C\c1cccc([N+](=O)[O-])c1)c1ccccc1`, the growth was -13.8% (active).
Regarding `COc1ccccc1NC(=O)OCC#CCOC(=O)Nc1ccccc1OC`, the growth was 92.6% and 89.9%.
Then `CCC(CC)n1c(=O)c(SC2=NC3C(NN2)N(CC)C(=O)N3CC)c(C(=O)O)c2ccccc21` (stereo not given), with 23%; and `NC(=O)C1=C[C@H]2[C@H]3C=C[C@@]2(O)C(=O)O[C@@H]3O1`, with -5.42% (active); and `CC(Sc1nc2sc3c(c2c(=O)n1-c1ccc(Cl)cc1)CCCC3)C(=O)Nc1nc(-c2ccc(Br)cc2)cs1` (stereo not given), with 105%.
Turning to `COc1cc(-n2cc(-c3cc(O)c(C/C=C(\C)CCC=C(C)C)c(O)c3)nn2)cc2c1O[C@]1(C)CC[C@@H](O)C(C)(C)[C@H]1C2`, the growth was -14.6% (active).
Then `COc1ccc(-n2nnc(C(=O)NCCc3c[nH]c4ccc(F)cc34)c2C)cc1`, with 109%; and `C=C1C(=O)O[C@H]2[C@H]1CC/C(Cn1cc(CCC)nn1)=C\CC[C@@]1(C)O[C@@H]21`, with -31.7% (active); and `COc1nccc2c(Sc3ccccc3)nc(N)nc12`, with 112%.
On to `O=C(CNc1nnc(-c2cccnc2SCc2ccccc2)s1)Nc1nc(Cl)cc(Cl)n1`, for which the growth is 112%.
In the case of `CC[N+](CC)=c1cc2oc3cc(N(C)C)ccc3nc-2cc1C` it was -14% (active).
Then `COC[C@]12CCC(C)(C)C[C@H]1C1=CC[C@@H]3[C@@]4(C)CCCNC(C)(C)[C@@H]4CC[C@@]3(C)[C@]1(C)CC2`, with -82.1% (active); and `O=C(Nc1cccc(Br)c1)Oc1ccc(Cl)c2cccnc12`, with -9.1% [100 µM] (active); and `O=S(=O)(c1cc(Cl)ccc1O)c1cc(Cl)ccc1O`, with 63.1%.
Then `O=C1C(Cl)=C(Nc2cccc3ccccc23)C(=O)c2ccccc21`, with -3.45% (active); and `CCCC1C(C(=O)OCC)=C(N)Oc2cc(O)ccc21` (stereo not given), with 110%.
For `COc1ccc(N2CCN(S(=O)(=O)c3oc(-c4ccccc4)nc3C#N)CC2)cc1`, the growth is 79.6%.
Then `COc1ccc(/C=C/C(=O)/C=C(/C=C/c2ccc(OC)c(OC)c2OC)OB(F)F)c(OC)c1OC`, with 39.1%; and `O=C(O)CCC(=O)c1ccc(C2CCCCCC2)cc1`, with 105%; and `COc1ccc(C2=NN(C(C)=O)C(c3cn(-c4ccccc4)nc3-c3ccc(Cl)cc3)C2)cc1` (stereo not given), with -1.41% (active).
Then `COC(=O)/C=C1\Sc2cc(F)ccc2NC1=O`, with 99.8%; and `CC1=C(CCC(C)NCc2ccc(OCCCN3CCCCC3)cc2)C(C)(C)CCC1` (stereo not given), with -92.7% (active).
Consider `CC1(C=O)NC(=O)NC1=O` (stereo not given), for which the growth was 101%.
In the case of `CN1CCN(CC(=O)N(C)c2ccc(N=C(c3ccccc3)c3c(O)[nH]c4ccc([N+](=O)[O-])cc34)cc2)CC1` it was 87.8%.
Then `CC(C(C(=O)N1CCCCC1)N1CCCCC1)N1CCCCC1` (stereo not given), with 115%; and `Clc1ccc(-c2nc(C(Cl)Cl)nc3cc(-c4ccccc4)nn23)cc1`, with -33.8% (active).

The values above are taken from PubChem BioAssay (NCI).
